The text below walks through data of PubChem BioAssay (Tox21).

Where “and” joins values, the source holds several entries; their conditions need not be identical. Equal values may be shown once. Records with an inconclusive call do not appear. Calls of active or inactive are those of the source. Unless noted, calls come from the whole dose curve; as a rule, active = well fitted curve in the direction sought with a large enough effect in the repeat runs; inconclusive = weak or mixed curves; inactive = no such curve, though single readings can be large; an effect the other way counts as inactive or inconclusive.

Assay [1] in a line: qHTS assay to identify small molecule antagonists of the androgen receptor (AR) signaling pathway using the MDA cell line in the presence of 0.5 nM R1881 - cell viability counter screen (AID 1259242). Note: nearly all actives have a fitted effect of over 45% in size. Note: potency is the fitted concentration of half-maximal effect. A digest of the protocol: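 MDA-kb2 cells (human breast carcinoma, stably carrying MMTV-luciferase reporter) were exposed to compounds with 0.5 nM R1881 (final) for 16 hr at 37C, 0% CO2; viability then read as live-cell protease fluorescence (CellTiter-Fluor, 30 min) in the same wells.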
On the technique in general: qHTS replaces the single test concentration by a dilution series.

Assay [2] deals with Androgen receptor (Homo sapiens) (UniProt P10275). Put plainly: qHTS assay to identify small molecule antagonists of the androgen receptor (AR) signaling pathway using the MDA cell line in the presence of 0.5 nM R1881 (AID 1259243). Note: nearly all actives have a fitted effect of over 50% in size. Note: potency is the fitted concentration of half-maximal effect. A digest of the protocol: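 MDA-kb2 human breast carcinoma cells carrying an MMTV-luciferase reporter (AR- and GR-responsive) were plated, rested 5 hr at 37C, dosed with compounds, then stimulated with 0.5 nM R1881 (final) for 16 hr; luminescence was read after ONE-Glo.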

For assay [3], the target named is Estrogen receptor (Homo sapiens) (UniProt P03372). Put plainly: qHTS assay to identify small molecule antagonists of the estrogen receptor alpha (ER-alpha) signaling pathway using the BG1 cell line in the presence of 0.1 nM 17-beta-estradiol (AID 1259244). Note: nearly all actives have a fitted effect of over 50% in size. Note: potency is the fitted concentration of half-maximal effect. A digest of the protocol:
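VM7Luc4E2 cells (endogenous full-length ER-alpha, stable 4xERE-luciferase) were grown 5 days in phenol red-free medium with charcoal-stripped FBS, then exposed 22 h at 37C to compounds plus 0.1 nM (final) 17beta-estradiol; ONE-Glo luminescence read-out.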

A short description of assay [4]: qHTS assay to identify small molecule HDAC inhibitors - cell viability counter screen (AID 1259365). Note: nearly all actives have a fitted effect of over 50% in size. Note: potency is the fitted concentration of half-maximal effect. In short, it runs like this:
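Following a 2hr exposure of overnight-plated wild-type HCT-116 cells to DMSO-delivered compounds, CellTiter-Glo was added and luminescence recorded after 30min at room temperature.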

Assay [5] can be described thus: qHTS assay to identify small molecule antagonists of the sonic hedgehog signaling (Shh) pathway - cell viability counter screen (AID 1259367). Note: nearly all actives have a fitted effect of over 55% in size. Note: potency is the fitted concentration of half-maximal effect. A digest of the protocol: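 Cells: 3T3 Gli1-Luc, 2,000/well, 4 hr pre-incubation. Compounds in DMSO, then conditioned medium. Incubation 24 hr, 37C, 5% CO2. CellTiter-Fluor at 23 hr, 1 hr, fluorescence.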
The nature of assay [6]: qHTS assay to identify small molecule agonists of the sonic hedgehog signaling (Shh) pathway (AID 1259368; calls by dose curve; note: series mostly up to about 92 µM; nearly all actives have a fitted effect of over 15% in size). A digest of the protocol:
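NIH/3T3-derived 3T3Gli1-Luc cells carrying a stably integrated Gli1 response element–firefly luciferase reporter were plated, left 4 hr at 37 C, then given compounds in DMSO for 24 hr. Luminescence was read 30 min after adding luciferase reagent.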

Assay [7] can be described thus: qHTS assay to identify small molecule agonists of the androgen receptor (AR) signaling pathway in the presence of an antagonist - cell viability counter screen (AID 1259379). Note: nearly all actives have a fitted effect of over 25% in size. Note: potency is the fitted concentration of half-maximal effect. In short, it runs like this:
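MDA-kb2 human breast carcinoma cells (stable MMTV-luciferase, AR/GR responsive) were seeded 3,000 cells/well, pre-incubated 5 hr at 37C without CO2, then given 3.0uM nilutamide and compounds at 15 concentrations for 16 hr. Viability was read by CellTiter-Fluor fluorescence.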

Assay [8] is described as follows: qHTS assay to identify small molecule agonists of the estrogen receptor beta (ER-beta) signaling pathway - cell viability counter screen (AID 1259380). Note: nearly all actives have a fitted effect of over 30% in size. Note: potency is the fitted concentration of half-maximal effect. In short, it runs like this: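 ER-beta-UAS-bla HEK293T cells in medium with 2% charcoal-stripped FBS were preincubated 6 hr at 37C, dosed with compound in DMSO for 16 hr, then after the bla read, CellTiter-Glo was added for 30 min at room temperature; luminescence recorded.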

Assay [9] addresses Androgen receptor (Homo sapiens) (UniProt P10275). Nature of the assay: qHTS assay to identify small molecule agonists of the androgen receptor (AR) signaling pathway in the presence of an antagonist (AID 1259381; calls by dose curve; note: nearly all actives have a fitted effect of over 15% in size). A digest of the protocol:
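MDA-kb2 human breast carcinoma cells carrying an MMTV-luciferase reporter (AR- and GR-responsive) were treated with compounds at 15 concentrations plus 3.0uM final nilutamide for 16hr at 37C without CO2; luminescence was read after ONE-Glo addition.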

A short description of assay [10]: qHTS assay to identify small molecule antagonists of the estrogen receptor beta (ER-beta) signaling pathway - cell viability counter screen (AID 1259382). Note: nearly all actives have a fitted effect of over 55% in size. Note: potency is the fitted concentration of half-maximal effect. A digest of the protocol:
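ER-beta-UAS-bla HEK293T cells (2,000/well, 2% charcoal-stripped FBS) were pre-incubated 6 hr at 37C, then given compound plus 1nM final 17-beta-estradiol for 16 hr. Viability was read in the same wells by CellTiter-Glo luminescence after 30 min at room temperature.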

Assay [11] has as its target Estrogen receptor (Homo sapiens) (UniProt P03372). Nature of the assay: qHTS assay to identify small molecule agonists of the estrogen receptor alpha (ER-alpha) signaling pathway in the presence of an antagonist (AID 1259383; calls by dose curve; note: nearly all actives have a fitted effect of over 15% in size; note: potency is the fitted concentration of half-maximal effect; for activation: top concentration of the series differs between compounds). A digest of the protocol: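 VM7Luc4E2 cells (endogenous full-length ER-alpha, 4×ERE-luciferase) were precultured 5 days in phenol red-free medium with 10% charcoal-stripped FBS, given 10.0nM ICI-182,780 (final), then treated with compounds at 15 concentrations for 22hr at 37C; luminescence read with ONE-Glo.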

A short description of assay [12]: qHTS assay to identify small molecule agonists or antagonists of the thyroid stimulating hormone receptor (TSHR) signaling pathway - wild type cell line counter screen (AID 1259384; calls by dose curve). In short, it runs like this: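 Counter screen in untransfected Hek293: compounds (15-point titration, triplicate) plus phosphodiesterase inhibitor Ro20-1724 added after 18 h plating; 30 min RT. Intracellular cAMP via competitive d2/cryptate immunoassay, 1 h incubation.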

The nature of assay [13]: qHTS assay to identify small molecule agonists of the estrogen receptor alpha (ER-alpha) signaling pathway in the presence of an antagonist - cell viability counter screen (AID 1259386). Note: nearly all actives have a fitted effect of over 30% in size. Note: potency is the fitted concentration of half-maximal effect. A digest of the protocol:
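VM7Luc4E2 cells (endogenous full-length ER-alpha, 4×ERE-luciferase) were held 5 days in phenol red-free medium with 10% charcoal-stripped FBS, plated, then given 10.0nM ICI-182,780 and compounds at 15 concentrations for 22hr at 37C; viability read by CellTiter-Fluor fluorescence.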

The nature of assay [14]: qHTS assay to identify small molecule phospholipidosis (PLD) inducers (AID 1259344; active = well fitted curve in the direction sought with a large enough effect; an effect the other way counts as inactive or inconclusive). A digest of the protocol:
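Phospholipidosis is scored by imaging LipidTOX-stained pits in HepG2 cells exposed to compound for 24 h at 37 C; pit counts and integrated intensities per well and per cell serve as outputs.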

Assay [15] is described as follows: qHTS assay to identify small molecule HDAC inhibitors (AID 1259364). Note: nearly all actives have a fitted effect of over 45% in size. Note: potency is the fitted concentration of half-maximal effect. In short, it runs like this:
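Wild-type HCT-116 cells were plated overnight, exposed to compounds for 2 h at 37 °C, then given HDAC-Glo class I/II luminogenic reagent for 30 min at room temperature before luminescence was read.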

Assay [16] is described as follows: qHTS assay to identify small molecule agonists of the sonic hedgehog signaling (Shh) pathway - cell viability counter screen (AID 1259366). Note: nearly all actives have a fitted effect of over 50% in size. A digest of the protocol: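 After a 4hr attachment at 37C, NIH/3T3 cells bearing an integrated Gli1-driven luciferase reporter were dosed with compounds. Treatment lasted 24hr, with the final hour including CellTiter-Fluor for a fluorescence viability measurement.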

A short description of assay [17]: qHTS assay to identify small molecule antagonists of the sonic hedgehog signaling (Shh) pathway (AID 1259369; calls by dose curve; note: nearly all actives have a fitted effect of over 45% in size; note: potency is the fitted concentration of half-maximal effect). A digest of the protocol:
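NIH/3T3-derived 3T3Gli1-Luc cells with stably integrated Gli1-Luc reporter were preincubated 4hr at 37 C, then given compounds in DMSO plus Shh conditioned medium and incubated 24hr. Firefly luciferase luminescence read after 30min reagent at room temperature.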

The target of assay [18] is Thyrotropin receptor (Homo sapiens) (UniProt P16473). Nature of the assay: qHTS assay to identify small molecule antagonists of the thyroid stimulating hormone receptor (TSHR) signaling pathway (AID 1259385; calls by dose curve; note: nearly all actives have a fitted effect of over 20% in size). A digest of the protocol:
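Antagonist mode: compound-treated TSHR-expressing HEK293 cells were stimulated with 1.5 ng/mL TSH (final) in presence of Ro20-1724 for 30 min at RT. HTRF cAMP detection after 1 h; each compound tested at 15 concentrations, triplicate.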

Assay [19] deals with Estrogen receptor beta (Homo sapiens) (UniProt Q92731). Nature of the assay: qHTS assay to identify small molecule agonists of the estrogen receptor beta (ER-beta) signaling pathway (AID 1259377; active = well fitted activation curve with a large enough effect in the signal ratio in the repeat runs, not every such curve was filed as active; the % refers to the signal ratio; note: potency is the fitted concentration of half-maximal effect). A digest of the protocol:
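In HEK293T cells bearing a UAS-beta-lactamase reporter under ER-beta control, DMSO-delivered compounds were incubated for 16 hr at 37C. Activity was detected as fluorescence 2 hours after LiveBLAzer B/G FRET substrate addition.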

Assay [20] shares this target. Nature of the assay: qHTS assay to identify small molecule antagonists of the estrogen receptor beta (ER-beta) signaling pathway (AID 1259378; active = well fitted inhibition curve with a large enough effect in the signal ratio in the repeat runs, not every such curve was filed as active; the % refers to the signal ratio; note: potency is the fitted concentration of half-maximal effect). In short, it runs like this: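 Antagonist mode: compounds added to beta-lactamase reporter HEK293T ER-beta-UAS cells stimulated with E2 (1nM final), 16 hr at 37C. LiveBLAzer B/G FRET substrate, 2 hours room temperature, fluorescence read-out.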

Androgen receptor (Homo sapiens), sequence (P10275 whole entry, looked up): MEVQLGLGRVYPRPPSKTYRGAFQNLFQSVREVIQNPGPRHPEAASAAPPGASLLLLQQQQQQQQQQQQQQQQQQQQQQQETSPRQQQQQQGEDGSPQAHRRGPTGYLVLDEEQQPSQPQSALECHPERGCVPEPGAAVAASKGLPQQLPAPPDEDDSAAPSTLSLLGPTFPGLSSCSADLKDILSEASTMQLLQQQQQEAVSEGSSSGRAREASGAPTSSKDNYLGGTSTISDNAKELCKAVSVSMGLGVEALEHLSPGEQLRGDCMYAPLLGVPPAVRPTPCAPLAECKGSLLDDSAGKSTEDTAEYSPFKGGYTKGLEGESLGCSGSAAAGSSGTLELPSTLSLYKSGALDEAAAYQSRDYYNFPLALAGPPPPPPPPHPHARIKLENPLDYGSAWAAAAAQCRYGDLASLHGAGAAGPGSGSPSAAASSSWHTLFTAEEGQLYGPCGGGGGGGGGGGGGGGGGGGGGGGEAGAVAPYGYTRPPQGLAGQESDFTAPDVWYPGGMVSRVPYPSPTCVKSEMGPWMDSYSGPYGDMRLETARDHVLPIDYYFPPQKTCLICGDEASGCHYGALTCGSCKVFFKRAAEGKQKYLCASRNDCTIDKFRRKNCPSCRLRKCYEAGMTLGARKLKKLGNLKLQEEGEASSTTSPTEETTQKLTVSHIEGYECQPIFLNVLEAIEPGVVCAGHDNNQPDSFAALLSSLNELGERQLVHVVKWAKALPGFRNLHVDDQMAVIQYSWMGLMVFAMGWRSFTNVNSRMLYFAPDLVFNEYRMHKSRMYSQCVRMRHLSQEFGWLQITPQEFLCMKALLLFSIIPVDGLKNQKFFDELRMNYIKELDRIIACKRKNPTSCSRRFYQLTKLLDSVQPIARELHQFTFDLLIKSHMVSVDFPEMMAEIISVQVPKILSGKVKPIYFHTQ
Estrogen receptor (Homo sapiens), sequence (P03372 whole entry, looked up): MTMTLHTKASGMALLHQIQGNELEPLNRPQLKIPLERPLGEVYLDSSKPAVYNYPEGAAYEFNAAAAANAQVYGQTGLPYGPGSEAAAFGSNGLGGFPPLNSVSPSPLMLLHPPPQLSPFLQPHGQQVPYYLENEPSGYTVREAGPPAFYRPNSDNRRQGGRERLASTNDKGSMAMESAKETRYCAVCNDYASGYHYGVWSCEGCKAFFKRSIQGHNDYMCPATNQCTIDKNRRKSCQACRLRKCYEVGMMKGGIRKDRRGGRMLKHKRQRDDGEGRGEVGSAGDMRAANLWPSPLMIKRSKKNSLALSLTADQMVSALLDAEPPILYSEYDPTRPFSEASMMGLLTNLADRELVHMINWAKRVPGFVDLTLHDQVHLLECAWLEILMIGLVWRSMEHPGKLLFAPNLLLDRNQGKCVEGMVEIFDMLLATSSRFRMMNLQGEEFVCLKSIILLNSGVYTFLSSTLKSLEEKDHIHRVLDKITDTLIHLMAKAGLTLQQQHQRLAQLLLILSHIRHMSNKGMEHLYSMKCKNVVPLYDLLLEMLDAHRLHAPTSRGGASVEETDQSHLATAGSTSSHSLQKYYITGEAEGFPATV
Thyrotropin receptor (Homo sapiens), sequence (P16473 whole entry, looked up): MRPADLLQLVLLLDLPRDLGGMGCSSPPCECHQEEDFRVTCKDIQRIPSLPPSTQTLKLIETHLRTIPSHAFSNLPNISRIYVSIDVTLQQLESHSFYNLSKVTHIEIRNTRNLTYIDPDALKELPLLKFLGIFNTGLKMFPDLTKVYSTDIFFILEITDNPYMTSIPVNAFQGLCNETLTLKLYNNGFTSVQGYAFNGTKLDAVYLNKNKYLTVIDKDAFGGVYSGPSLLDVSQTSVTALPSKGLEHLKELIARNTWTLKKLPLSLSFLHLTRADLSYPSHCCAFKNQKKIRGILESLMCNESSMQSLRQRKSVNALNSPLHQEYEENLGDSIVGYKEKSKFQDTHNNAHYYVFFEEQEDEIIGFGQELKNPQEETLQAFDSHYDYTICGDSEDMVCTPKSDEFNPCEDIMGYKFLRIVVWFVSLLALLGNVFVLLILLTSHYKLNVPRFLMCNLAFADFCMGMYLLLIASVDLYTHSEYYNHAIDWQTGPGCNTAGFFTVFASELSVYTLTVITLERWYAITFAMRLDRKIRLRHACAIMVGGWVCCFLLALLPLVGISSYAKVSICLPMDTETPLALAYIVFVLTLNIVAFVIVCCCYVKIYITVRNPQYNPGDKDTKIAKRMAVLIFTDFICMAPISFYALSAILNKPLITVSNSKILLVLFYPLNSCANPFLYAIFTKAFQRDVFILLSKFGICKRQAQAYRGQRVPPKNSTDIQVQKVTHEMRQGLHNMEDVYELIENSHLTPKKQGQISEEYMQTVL
Estrogen receptor beta (Homo sapiens), sequence (Q92731 whole entry, looked up): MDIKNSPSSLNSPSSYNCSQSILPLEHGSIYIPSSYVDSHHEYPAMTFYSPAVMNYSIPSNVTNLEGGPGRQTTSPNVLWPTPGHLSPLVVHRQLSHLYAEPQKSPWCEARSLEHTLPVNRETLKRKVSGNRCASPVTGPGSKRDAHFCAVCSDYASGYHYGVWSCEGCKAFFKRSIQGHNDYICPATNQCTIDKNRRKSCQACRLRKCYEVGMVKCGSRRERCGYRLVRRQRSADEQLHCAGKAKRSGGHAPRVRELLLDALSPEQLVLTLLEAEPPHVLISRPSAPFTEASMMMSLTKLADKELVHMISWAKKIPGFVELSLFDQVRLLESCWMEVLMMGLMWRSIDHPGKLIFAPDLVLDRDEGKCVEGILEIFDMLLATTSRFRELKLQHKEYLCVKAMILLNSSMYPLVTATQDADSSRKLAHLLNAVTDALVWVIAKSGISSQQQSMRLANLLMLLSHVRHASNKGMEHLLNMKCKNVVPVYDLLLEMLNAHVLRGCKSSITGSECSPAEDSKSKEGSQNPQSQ

As to `Cc1cc(CCN2CCN(c3nsc4ccccc34)CC2)cc2c1NC(=O)CC2(C)C`, the Potency in assay [1] is 27.3 µM (active); in assay [2], 8.63 µM (active); in assay [3], 13.7 µM (active); in [5], 19.3 µM (active); in assay [7], 30.6 µM (active); in [8], 21.7 µM (active). Further, the Potency is 19.3 µM (active) in assay [10] and 48.6 µM (active) in assay [13]. The Potency result in assay [4], in [6], in assay [9] and in assay [11] was “inactive” throughout. The outcome in assay [12] was inactive.

`OCc1c[nH]c2ccccc12`: the Potency entry in assay [1], in assay [14], in assay [15], in assay [4], in assay [16] and in assay [6] was “inactive” in each case. Moreover, the Potency entry in assay [9], in [11], in [18] and in assay [13] was “inactive” each time. For the same molecule, the Potency in assay [2] was 17.2 µM (active); in assay [17], 30.6 µM (active).

As to `CCCCCCOC(=O)c1ccc(O)cc1`, the Potency entry in assay [1], in [2], in assay [3], in assay [4], in assay [19] and in assay [7] was “inactive” each time. For the same molecule, the Potency result in assay [9], in [10], in [18] and in assay [13] was “inactive” each time. For the same molecule, the Potency in assay [15] was 24.4 µM (active) and 27.3 µM (active); in assay [11], 27.3 µM (active). Further, the molecule was called inactive in assay [12].

On to `Cc1cccc(CN2CCN(C(c3ccccc3)c3ccc(Cl)cc3)CC2)c1` (configuration not stated), for which the Potency result in assay [1], in assay [3], in assay [14], in assay [15], in [4] and in assay [16] was “inactive” in each case. The Potency result in assay [5], in [6], in assay [17], in assay [19], in assay [7] and in [8] was “inactive” throughout. The Potency entry in assay [11] and in assay [13] was “inactive” each time. Moreover, the outcome in assay [12] was inactive.

Consider `CC1(C)CCC(C)(C)c2cc(C(=O)Nc3ccc(C(=O)O)cc3)ccc21`, for which the Potency result in [1], in assay [2], in assay [3], in assay [15], in assay [6] and in assay [19] was “inactive” throughout. Moreover, the Potency entry in assay [7], in assay [9], in assay [10], in [11] and in [13] was “inactive” in each case. Also, the Potency in [20] is 43.3 µM (active). The outcome in [12] was inactive.

For `N=C1C=CC(=C(c2ccc(N)cc2)c2ccc(N)cc2)C=C1`, the Potency in assay [1] was 9.69 µM (active); in [2], 3.06 µM (active); in assay [3] it was 7.7 µM (active); in [4] it was 24.3 µM (active); in assay [5] it was 19.3 µM (active); in [17], 12.2 µM (active). Moreover, the Potency was 12.2 µM (active) in assay [7], 7.7 µM (active) in [8] and 24.3 µM (active) in assay [13]. In addition, the Potency result in assay [6], in [9] and in [11] was “inactive” throughout.

As to `O=C(c1ccc(O)cc1O)c1ccc(O)cc1O`, the Potency result in [1], in [3], in assay [4], in assay [16], in assay [6] and in assay [7] was “inactive” each time. Besides, the Potency result in assay [8], in assay [18] and in assay [13] was “inactive” each time. Also, the Potency in [2] was 3.07 µM (active) and 3.06 µM (active); in [17] it was 17.2 µM (active) and 24.3 µM (active); in assay [19] it was 8.64 µM (active) and 7.7 µM (active); in assay [11], 9.7 µM (active) and 7.7 µM (active). Moreover, the molecule was called inactive in assay [12].
